# Screens as filed in PubChem BioAssay.
# Glioma ERSR ind = ER stress response induction in glioma; U87-MG GRP78 promoter luciferase reporter, 16 h; Potency, µM, for inactives: at the highest dose activation, actives largely listed as activators; 0.02% of 420,000 active; AID 602332; further: series mostly up to about 76 µM; % of control where 0% means no effect; nearly all actives have a fitted effect of over 35% in size
#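 Stably transfected U87-MG glioma cells carrying a GRP78-based luciferase sensor; 16 h compound incubation. Luminescence end-point read 10 min after Bright-Glo addition at room temperature.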
# FUS yeast rescue = rescues growth of FUS-expressing yeast | Potency, µM (titrated, usually from 76.6 µM), actives largely listed as activators | 0.24% of 390,000 active | S. cerevisiae FUS-expressing, growth rescue, OD600, 24 h | AID 1347120;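 further: plate controls were DMSO vehicle for no effect and reference control for full effect; nearly all actives have a fitted effect of over 55% in size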
#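 Read-out: OD at 600 nm after 24hr at 30C, reporting rescue of FUS-induced yeast toxicity. Cells at OD 0.005 in galactose (2%) minimal medium; compounds tested in a dilution series; CP55940 titration from 92uM final as control.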
# aSyn yeast inh = alpha-synuclein toxicity inhibition in yeast | 0.14% of 370,000 active | Potency, µM (titrated, usually from 46.1 µM), inactives show at the top dose growth rescue (activation), usual class: activators | Yeast expressing alpha-synuclein, growth rescue, BacTiter-Glo, 24 h; further: % of control where 0% means no effect; nearly all actives have a fitted effect of over 65% in size
#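 Rescue of yeast growth: cells expressing toxic alpha-synuclein, induced in galactose at OD600 0.02, incubated with compound 24 h at 30 C. ATP luminescence quantified growth; inhibitors of toxicity appear as activators.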
# MBNL1-CUG inh = inhibitors of human MBNL1 binding to CUG repeat RNA. Q9NR56. TR-FRET MBNL1-His/biotin-(CUG)12 binding, 665/545 ratio. Potency, µM (series often up to 57.5 µM), for the others: at the highest dose activity change, negative = inhibition, hits mostly inhibitors. 0.036% of 280,000 active; active means well fitted inhibition curve with a large enough effect in the signal ratio, with a control signal flat, not every such curve was filed as active; inconclusive means small, poorly fitted or top-dose-only effect, or effect the other way, or a change in a side signal; inactive means no such curve, though single readings can be large or run the other way; the % refers to the signal ratio; further: on the % scale 0 is the no-effect control and ±100 the full control effect
# Target sequence (Q9NR56 whole entry, looked up): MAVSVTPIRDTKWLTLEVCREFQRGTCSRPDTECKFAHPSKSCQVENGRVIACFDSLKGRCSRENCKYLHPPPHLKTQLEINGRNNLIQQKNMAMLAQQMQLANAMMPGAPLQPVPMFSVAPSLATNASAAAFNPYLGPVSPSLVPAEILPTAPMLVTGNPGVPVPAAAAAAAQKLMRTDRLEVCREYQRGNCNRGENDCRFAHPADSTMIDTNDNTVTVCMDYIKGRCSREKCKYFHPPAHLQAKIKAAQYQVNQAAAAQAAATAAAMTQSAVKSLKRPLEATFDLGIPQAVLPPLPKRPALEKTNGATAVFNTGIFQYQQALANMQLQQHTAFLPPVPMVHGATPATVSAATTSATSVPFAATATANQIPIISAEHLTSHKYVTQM
#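 Compounds (final 92 nM to 58 uM) are added to His-tagged MBNL1 and biotin-(CUG)12, then terbium anti-His antibody and streptavidin-XL665 (5 nM final). After 60 min at room temperature, the 665/545 nm ratio is read.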
# Abeta yeast res = compounds reversing amyloid beta toxicity in yeast. yeast expressing A-beta42, growth rescue, OD600, 48 h; response scale: 0% DMSO, 100% iron-clioquinol control. Potency, µM (highest dose often 46.1 µM), most hits filed as activators. 0.063% of 410,000 active. AID 1347071; further: nearly all actives have a fitted effect of over 55% in size
#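 Yeast growth medium received pinned compounds, then yeast cells expressing toxic A-beta were added; plates incubated at 30 C for 48 hr. Growth read as absorbance at 600 nm, normalized to DMSO and equimolar FeCl3 plus clioquinol controls.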
# TDP-43 yeast inh = TDP-43 toxicity inhibition in yeast. 1.8% of 410,000 active. TDP-43 expressing yeast growth rescue, BacTiter-Glo, 24 h. Potency, µM (doses to about 46.1 µM), without a hit: at the top dose growth rescue (activation), usual class: activators; further: % of control where 0% means no effect; nearly all actives have a fitted effect of over 50% in size
#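 Yeast cells expressing TDP-43 under galactose induction are exposed to compounds for 24 hr at 30 deg C. BacTiter-Glo luminescence measures growth, so protective compounds score as activators.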
# Numbers without * were called inactive; i = inactive; ? = inconclusive; / = not tested or not shown; [ ] = dose if it differs, or a comment. An excerpt weighted towards active compounds, which were near 2% of everything screened. Unless noted, the call rests on the fitted dose curve; in most records, active means well fitted curve in the direction sought with a large enough effect; inconclusive means small, poorly fitted or top-dose-only effect, or another doubt; inactive means no such curve, though single readings can be large; an effect the other way counts as inactive or inconclusive. Potency means the concentration at half of the fitted maximal effect.
SMILES,Glioma ERSR ind,FUS yeast rescue,aSyn yeast inh,MBNL1-CUG inh,Abeta yeast res,TDP-43 yeast inh
COC(=O)c1ccccc1NC(=O)CCC(=O)N1CC(C)Oc2ccc(C)cc21 (configuration not stated),-6%,i,3%,-7%,i,18µM*
Cn1nc(C(=O)N2CCN(c3ccc(F)cc3)CC2)c2c1-c1ccccc1SC2,-2%,i,/,/,i,-12%
Cc1cnc(SCc2ccccn2)nc1C1CCCN(C(=O)c2ccc3[nH]c(C)c(C)c3c2)C1 (configuration not stated),0%,/,/,/,/,/
CCCCN(C(=O)CSc1nc2ccccc2s1)c1c(N)n(CCCC)c(=O)[nH]c1=O,3%,?,-1%,/,i,-4%
Cc1cc(C)nc(N2CCC(C(=O)N(C)CCc3ccccc3)CC2)n1,/,i,/,/,/,/
COc1ccc2c(c1)OC[C@H]1[C@H]2N2C(=O)c3ccccc3NC(=O)[C@@]2(C)[C@H]1c1ccccc1,-4%,i,8%,/,i,28µM*
Cc1nc(-c2ccccc2)sc1-c1ccn[nH]1,-3%,i,-20%,18%,i,14µM*
CCN(CC(=O)Nc1ccc(NC(C)=O)cc1)C(=O)/C=C/c1cn(-c2ccccc2)nc1-c1ccc(C)cc1,2%,32µM*,3%,12%,i,16%
CCOc1cccc(NC(=O)C2CC(=O)N(C)C(=Nc3ccccc3)S2)c1 (configuration not stated),6%,i,20µM*,-7%,?,?
Cc1ccc(F)c(S(=O)(=O)NC(=O)C2(C)CCN2C(=O)C2(c3ccc(Cl)cc3)CCC2)c1 (configuration not stated),12%,i,-5%,/,i,?
Cc1ccc(C)c(S(=O)(=O)NCc2nc(N3CCCC3)c3cc(Cl)ccc3n2)c1,-4%,/,/,/,/,/
CCOC(=O)Cn1c(=O)n(Cc2ccco2)c(=O)c2ccc(C(=O)NC3CCCC3)cc21,-2%,i,0.56µM*,-14%,i,12%
COc1ccc(OC)c(C2=CC(=O)C[C@H](c3ccc(F)cc3)C2)c1,-6%,i,15%,/,i,?
COC(=O)c1sc(-c2ccc(C(C)(C)C)cc2)cc1NC(=O)CSCC(=O)O,-4%,28µM*,-22%,81%,i,15%
O=S(=O)(c1ccc(Cl)cc1)N1CCCCCC1,-2%,i,2%,-1%,i,24%
CCOc1ccc(C(=O)CC(C(=O)O)N2CCN(Cc3ccccc3)CC2)cc1 (configuration not stated),-7%,i,6%[1.84 µM],/,i,?
O=C(NCCN1C(=O)S/C(=C\c2cccc(Cl)c2Cl)C1=O)C1=COCCO1,-2%,i,2%,8%,i,4µM*
COc1ccc(CNC(=O)c2ccc(-c3nc(CS(=O)c4ccc(C)cc4)c(C)o3)cc2)cc1 (configuration not stated),-1%,25µM*,/,/,i,-27%
COc1cc(NC(=O)c2ccccc2)c(C)cc1NC(=O)CSc1nnc(-c2ccccc2F)n1-c1ccc(C)cc1,/,10µM*,/,/,/,/
O=C(Nc1ccccc1)OCC1CCCO1 (configuration not stated),5%,i,2%,/,i,3%
O=C(CN1C(=O)C2(OCCCO2)c2ccccc21)NCc1ccccc1Cl,/,i,/,/,/,/
Fc1ccc(-c2cc(-c3nnc4sc(-c5cccs5)nn34)[nH]n2)cc1,/,i,/,/,/,/
CC1(Cc2ccccc2Cl)C(=O)Nc2c(Cl)ccc(Cl)c21 (configuration not stated),5%,i,13µM*,/,i,32µM*
COc1ccc(NC(=O)CSc2nc3sc4c(c3c(=O)n2-c2ccc(OC)cc2)CCN(C)C4)cc1,-3%,?,-1%,166%,i,4%
CC(=O)C1=CCC(c2ccccc2Cl)N(S(=O)(=O)c2ccc(C)cc2)C1 (configuration not stated),0%,?,2%,/,i,20µM*
SMILES,Glioma ERSR ind,FUS yeast rescue,aSyn yeast inh,MBNL1-CUG inh,Abeta yeast res,TDP-43 yeast inh
CCc1c(-c2ccccc2)ncn1Cc1cccc(-c2ccccc2)c1,/,i,-32%,/,i,13%
Cc1cc(C)c(S(=O)(=O)NCc2ccc3c(c2)OCO3)c(C)c1,-3%,i,2%,-3%,i,18µM*
COc1ccc(Oc2c(-c3cccs3)cnn(-c3ccc(C)cc3)c2=O)cc1,/,i,/,/,/,/
COc1ccccc1-c1ccnc(-n2ncc(C(=O)N3CCN(C4CCCC4)CC3)c2-c2ccco2)n1,-5%,/,/,/,/,/
COc1ccc(C(=O)C(=O)N2CCC(c3ccccc3)CC2)cn1,/,i,16µM*,/,i,27%
CCOc1ccc(CC(=O)NCCS(=O)(=O)N2CCN(c3ccccc3OC)CC2)cc1,-3%,i,/,/,i,14%
COC(=O)c1ccccc1NC(=O)CCC(=O)N1CC(C)Sc2ccccc21 (configuration not stated),0%,i,/,/,i,18µM*
CCOc1ccc(NC(=O)c2nc(S(=O)(=O)Cc3ccc(F)cc3)ncc2Cl)cc1,-10%,/,4%,/,/,/
CC(Nc1cc(N2CCN(C(=O)C(C)(C)C)CC2)ccc1[N+](=O)[O-])c1ccccc1 (configuration not stated),-5%,?,0%,?,i,20µM*
C=CCN1C(C(=O)OC)CN(Cc2cn(Cc3ccc(F)cc3)nn2)CCS1(=O)=O (configuration not stated),/,i,/,/,/,/
NC(=O)c1ccc(-c2ccc(Br)cc2)o1,7%,i,0%,?,i,13µM*
CC1(C)CC2CN(Cc3ccccc3)S(=O)(=O)N2C1 (configuration not stated),/,i,/,/,/,/
C/C(C=NNC(=O)CSc1nnc(-c2ccccc2)n1-c1ccc(C)cc1)=C\c1ccco1,/,i,/,/,/,/
COC(=O)C1CCCCN1Cc1ccc2c(c1)CN(C(=O)c1ccc(C)s1)CCO2 (configuration not stated),-4%,/,/,/,/,/
Cc1ccc(O)c(NC(=O)c2cc([N+](=O)[O-])ccc2Cl)c1,1%,i,16%,?,i,?
CC(C)(C)Cc1c(-c2ccc(Br)cc2)nc2ccc(Cl)cn12,-3%,i,-36%,/,i,?
COC(=O)c1ccc(Oc2ccc(S(=O)(=O)N3CCCCC3)cc2N)cc1,-5%,i,13µM*,-5%,i,?
